# Compound activity as filed in PubChem.
# HT1080-NT tox: kills 2HG-producing HT-1080-NT fibrosarcoma cells; Potency, µM (doses to about 46.1 µM), for inactives: at the highest dose activity, negative = less viability, usual class: cytotoxic; HT-1080-NT fibrosarcoma viability, CellTiter-Glo ATP luminescence, 48 h; 360,000 compounds, 1.6% hits;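 note: NT is the 2HG producing partner of a matched IDH1 knockdown line; potency is the fitted concentration of half-maximal effect; 0% = DMSO-treated cells and -100% = media-only wells without cells; nearly all actives have a fitted effect of over 55% in size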
#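 Toxicity toward the 2HG-producing NT line was scored as %Activity, normalised to DMSO and no-cell wells, from CellTiter-Glo luminescence after 48 hours' treatment.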
# TDP1 cell CPT: DT40-hTDP1 cell growth loss with CPT | chicken DT40 Tdp1-/-;hTDP1 cells + 20 nM CPT, ATP luminescence, 48 h | Potency, µM (titrated, usually from 46.2 µM), for the others: at the highest dose activity change, negative = growth inhibition, usual class: inhibitors | 420,000 compounds, 12% hits; note: potency is the fitted concentration of half-maximal effect; nearly all actives have a fitted effect of over 55% in size
#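 Chicken DT40 Tdp1-/- cells stably complemented with human TDP1 were seeded at 400 cells/well in medium containing 20 nM camptothecin, exposed to pin-transferred compounds, and grown at 37 °C for at least 48 hr. Viability was read as ATP luminescence.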
# DT40 TDP1 no CPT: qHTS for Inhibitors of human tyrosyl-DNA phosphodiesterase 1 (TDP1): qHTS in cells in absence of CPT; DT40 Tdp1-/- hTDP1 cells, no CPT, ATP luminescence, 48 h; 420,000 compounds, 15% hits; Potency, µM (doses to about 46.2 µM), for inactives: at the highest dose activity change, negative = growth inhibition, actives largely listed as inhibitors; note: potency is the fitted concentration of half-maximal effect; nearly all actives have a fitted effect of over 55% in size
#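 Chicken DT40 Tdp1-/- cells stably complemented with human TDP1 were seeded at 400 cells/well with DMSO in place of 20 nM camptothecin. After compound pinning, cells grew at least 48 hr at 37 °C; viability read by CellTiter-Glo luminescence.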
# IL1B secr inh: inhibitors of inflammasome signaling (IL-1 beta secretion). THP-1 LPS/ATP IL-1B secretion, AlphaLISA, 16 h; hits give low values. activity change, % at 57.5 µM. 360,000 compounds, 4.7% hits. AID 743279; in the data active = activity change below about -50%; inconclusive = mostly about -30% to -49%
#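 Secreted IL-1B measured by AlphaLISA bead assay after 16 h compound exposure of THP-1 cells; compounds (final up to 57.5 uM) added 1 h before LPS (250 ng/mL) and ATP (1.25 mM) stimulation; lower signal means less secretion.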
# HT1080 IDH1KD tx: toxicity to HT-1080 IDH1 knockdown cells (counter line); HT-1080 IDH1 knockdown viability, ATP luminescence, 48 h; Potency, µM (titrated, usually from 46.1 µM), without a hit: at the top dose activity, negative = toxicity, usual class: cytotoxic; 360,000 compounds, 2% hits;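 note: potency is the fitted concentration of half-maximal effect; 0% = DMSO wells and -100% = cell-free medium wells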
#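 After a 2 h attachment period, IDH1KD HT-1080 cells took pin-transferred compound for 48 h at 37 °C; ATP-based luminescence after 10 min room-temperature reagent incubation reported viability.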
# * hit, by the source's call; i = inactive; ? = inconclusive; . = no result given; [ ] = dose if it differs, or a comment. In the library only some 19% were active in any assay of this set; here they are far more common. Unless noted, calls come from the whole dose curve; as a rule, active = well fitted curve in the direction sought with a large enough effect; inconclusive = small, poorly fitted or top-dose-only effect, or another doubt; inactive = no such curve, though single readings can be large; an effect the other way counts as inactive or inconclusive. Unless noted, % is set by controls: 0 for no effect and ±100 for the full control effect.
SMILES,HT1080-NT tox,TDP1 cell CPT,DT40 TDP1 no CPT,IL1B secr inh,HT1080 IDH1KD tx
CCOC(=O)c1ccccc1NC(=O)NCc1cccn1Cc1ccc(F)cc1,.,23µM*,23µM*,.,.
FC(F)Oc1ccc(N=C2SCC3CCCCN23)cc1 (centres undefined),-8%,?,23µM*,-17,-1%
CCCCc1nn2c(=O)cc(COC(=O)c3cccc(NC(=O)c4cccc(Cl)c4)c3)nc2s1,.,-3%,-3%,.,.
O=C1COc2ccc(C(=O)CSc3nnc(NCc4ccccc4)s3)cc2N1,-3%,?,13µM*,-21,-9%
c1ccc(COc2ccc(-c3cc4nc(NCc5ccc6c(c5)OCO6)ccn4n3)cc2)cc1,-19%,18µM*,7.3µM*,45,?
Nc1cc(N)nc(SCC(=O)c2ccc3c(c2)NC(=O)CO3)n1,-6%,-1%,-15%,-1,0%
O=C(Nc1cc(C(F)(F)F)ccc1N1CCCCC1)c1ccc(Br)o1,1%,18µM*,?,-4,1%
CCc1nc2c(OCCOc3ccc(F)cc3)cccn2c1N(C)C(=O)c1ccc(C)cc1,-9%,?,15µM*,-60*,0%
COc1ccccc1CNC(=O)Nc1cccs1,-1%,?,?,14,7%
O=C(NC1(C(F)(F)F)NC(=O)N(C2CCCC2)C1=O)C1CC1 (centres undefined),-3%,2%,-12%,-4,1%
COc1ccc([N+](=O)[O-])cc1NCC(=O)Nc1cccc(S(=O)(=O)N2CCCC2)c1,-7%,?,16µM*,-10,-1%
CCC(Cc1ccccc1)NC(=O)c1ccc2nc(N3CCOCC3)sc2c1 (centres undefined),-1%,15µM*,13µM*,-11,-3%
Cc1nonc1-c1ccc2c(c1)OCO2,1%,2%,-1%,3,-1%
CC(C)(C)C(=O)OCc1ccc(C2=CC(=O)CC(C)(C)C2=O)cc1,-3%,-10%,?,21,-1%
CCN(CC)CCCNc1nc2ccccc2c2nc(-c3ccncc3)nn12,?,?,21µM*,-102*,16µM*
OC(c1ccccc1)(c1ccccc1)c1nccn1-c1ccccc1,0%,?,?,0,-18%
CO[C@H]1CN(C)C(=O)c2ccc(NC(=O)NC(C)C)cc2OC[C@H](C)NC[C@H]1C,17%,7%,0%,-8,19%
Cc1nnc2n(c1=O)C(CS(=O)(=O)c1ccccc1)CS2 (centres undefined),-8%,2%,-12%,10,-3%
CCOc1ccc(-c2cn3c(n2)sc2cc(C(=O)NCCCN(CC)CC)ccc23)cc1,.,0.73µM*,0.82µM*,.,.
CCCn1cc(S(=O)(=O)c2ccc(OC)cc2)c(=O)c2cc(OC)ccc21,-3%,-4%,17%,-11,-2%
Cc1nc2c(c(C)c1CCC(=O)NCc1ccc(F)cc1)c(=O)n(C)c(=O)n2C,.,13%,1%,.,.
Cc1ccc(C(=O)Nc2c(C)cc(C)c3cccnc23)cc1,5%,?,16µM*,7,-5%
FC(F)(F)c1cccc(-c2cc(C3CCNCC3)[nH]n2)c1,16µM*,?,?,?,?
Cc1cccc(C(=O)N(CCc2ccccc2)Cc2ccccc2)c1[N+](=O)[O-],?,10µM*,7.3µM*,0,?
O=C(Nc1ccc(Cl)cc1)c1nc[nH]c1C(=O)NCCCCNC(=O)c1[nH]cnc1C(=O)Nc1ccc(Cl)cc1,7%,5.8µM*,4.6µM*,?,9%
SMILES,HT1080-NT tox,TDP1 cell CPT,DT40 TDP1 no CPT,IL1B secr inh,HT1080 IDH1KD tx
CCc1cccc(NC(=O)C2CCCN(S(=O)(=O)c3cccnc3)C2)c1 (centres undefined),-1%,?,15µM*,8,-4%
O=C(NCCCn1ccnc1)c1cc(-c2cccc(O)c2)on1,0%,-17%,-13%,21,0%
COCC(C)n1c(C)cc(C(=O)CSc2nc3ccccc3c(=O)[nH]2)c1C (centres undefined),?,?,21µM*,21,?
Cc1cc(C)c(CN2CCC3(CCC(CNC(=O)c4ccn(C)n4)O3)CC2)cc1C (centres undefined),.,-19%,-21%,.,.
CCc1ccc(-c2cc(C(=O)NN3CCOCC3)c3ccccc3n2)cc1,-1%,8.2µM*,1.3µM*,-19,-2%
COc1cc(C(=O)NC(=S)Nc2nc(-c3ccc(F)cc3)cs2)cc(OC)c1OC,-2%,15%,-18%,i,-7%
CCc1nc(SCC(=O)Nc2cc(OC)ccc2OC)c2c(C)c(C)sc2n1,?,18µM*,26µM*,-5,?
COc1cccc(CN(C)C(=O)CNC(=O)c2ccc3c(c2)OCO3)c1OC,-6%,-7%,-2%,-13,-3%
COc1ccc(-c2cc(NC=O)c3ncc(-c4ccc(C(C)=O)cc4)n3c2)cc1OC,16µM*,16µM*,18µM*,-70*,13µM*
Cc1cccc(NC(=O)CC2C(=O)OCCN2Cc2ccccc2)c1 (centres undefined),.,-24%,-26%,.,.
CCOC(=O)C1CCCN(S(=O)(=O)c2c(C(=O)N3CCCCC3)c(C)n(C)c2C)C1 (centres undefined),11%,-11%,8%,-1,14%
O=C1/C(=C/c2cccc(Br)c2)SC(=S)N1/N=C/c1cc([N+](=O)[O-])ccc1O,3%,23µM*,?,-13,-2%
CCCCNC(=O)C1(C)CCN1C(=O)c1ccc(F)c(C)c1 (centres undefined),24%,-28%,?,-3,14%
COc1ccc(NC(=O)CN(Cc2ccccc2)Cc2ccccc2)cc1S(N)(=O)=O,1%,-20%,-15%,-13,-2%
CCOC(=O)C1CCN(C2=C(NS(=O)(=O)c3ccc(Br)cc3)C(=O)c3ccccc3C2=O)CC1,?,?,?,12,-29%
CCOC(=O)c1c(CSc2ccccc2)n(C)c2ccc(O)c(CN3CCOCC3)c12,-16%,?,?,1,-7%
CC1(C)Cc2nc3sc4c(=O)n(CC(=O)NCc5ccco5)cnc4c3cc2CO1,?,4.6µM*,8.2µM*,36,10µM*
Cc1cc(=O)n(CC(=O)N2CCN(c3ccccc3F)CC2)c2c1c(C)nn2C,.,16µM*,8.2µM*,.,.
O=C(NCc1ccc(F)cc1)C(c1cccnc1)N(C(=O)c1csnn1)c1ccccc1 (centres undefined),0%,-4%,-12%,11,-1%
N#Cc1cccc(NC(=O)c2cc(C3CCCCN3C(=O)CCCc3ccccc3)on2)c1 (centres undefined),4%,23µM*,?,?,-6%
CCC1CN(CCNC(=O)c2cn3cc(C)ccc3n2)Cc2cc(OC)ccc2O1 (centres undefined),.,3%[9.04 µM],?,.,.
CN[C@@H]1CCc2[nH]c3ccc(C(N)=O)cc3c2C1,.,1%,2%,.,.
